Among the data in PubChem BioAssay (EPA / NIEHS) are outcome and AC50 values, retold here.

The nature of assay [1]: ATG_M_32_CIS: Attagene CIS-FACTORIAL HepG2 Assay for M32 Transcription Factor (Internal Marker) (AID 2282949).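 Further: background control marker of the multiplexed CIS panel rather than a real target.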 To be noted: HepG2 Attagene cis-factorial M32 reporter, mRNA; actives raise or lower the signal. The procedure, abridged: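 Using DMSO as baseline, bidirectional curve fits were applied to reporter mRNA signals. These came from transiently transfected HepG2 cells exposed for 24 h, with RNA analysed by RT-PCR, FAM primer extension, HpaI digestion and CE.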

In assay [2] the target is Hypoxia-inducible factor 1-alpha (Homo sapiens) (UniProt Q16665). Nature of the assay: ATG_HIF1a_CIS: Attagene CIS-FACTORIAL HepG2 Assay for human Hypoxia Inducible Factor 1 (HIF1A) (AID 2282951). Particulars: HepG2 Attagene cis-factorial HIF1a reporter transcription; actives raise or lower the signal. Put shortly: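 Measures endogenous transcription-factor activity through cis-regulated reporter mRNA in HepG2. Cells dosed 24 h; transcripts quantified by RT-PCR with 6-FAM-labelled products separated by capillary electrophoresis; DMSO serves as negative control.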
Chain of Hypoxia-inducible factor 1-alpha (Homo sapiens) (Q16665 whole entry, looked up): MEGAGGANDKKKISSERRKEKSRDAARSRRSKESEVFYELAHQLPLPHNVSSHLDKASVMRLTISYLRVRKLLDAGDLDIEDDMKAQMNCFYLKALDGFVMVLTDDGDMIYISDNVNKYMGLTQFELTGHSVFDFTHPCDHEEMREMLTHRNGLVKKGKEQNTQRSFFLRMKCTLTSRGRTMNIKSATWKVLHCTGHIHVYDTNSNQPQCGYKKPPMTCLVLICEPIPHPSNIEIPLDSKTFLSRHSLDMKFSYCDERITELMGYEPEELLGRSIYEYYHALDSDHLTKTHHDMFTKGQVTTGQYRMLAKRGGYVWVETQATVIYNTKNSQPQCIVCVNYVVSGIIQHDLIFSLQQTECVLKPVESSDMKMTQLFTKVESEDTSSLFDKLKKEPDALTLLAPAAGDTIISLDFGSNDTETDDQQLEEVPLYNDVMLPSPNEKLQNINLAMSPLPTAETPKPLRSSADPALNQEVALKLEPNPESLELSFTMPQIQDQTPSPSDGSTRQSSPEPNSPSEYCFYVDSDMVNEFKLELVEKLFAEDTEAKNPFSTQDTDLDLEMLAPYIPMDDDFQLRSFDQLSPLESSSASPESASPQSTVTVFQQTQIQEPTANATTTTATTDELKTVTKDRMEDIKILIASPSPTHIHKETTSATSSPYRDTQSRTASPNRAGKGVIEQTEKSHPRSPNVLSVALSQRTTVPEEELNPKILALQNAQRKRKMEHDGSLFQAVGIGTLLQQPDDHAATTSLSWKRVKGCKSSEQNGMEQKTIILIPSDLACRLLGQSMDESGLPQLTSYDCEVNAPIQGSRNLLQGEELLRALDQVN

Assay [3] addresses Hepatocyte nuclear factor 6 (Homo sapiens) (UniProt Q9UBC0). The assay can be described thus: ATG_HNF6_CIS: Attagene CIS-FACTORIAL HepG2 Assay for human Hepatocyte Nuclear Factor 6 (HNF6) (AID 2282952). Particulars: HepG2 Attagene cis-factorial HNF6 reporter transcription; actives raise or lower the signal. Put shortly:
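Endogenous transcription factor activity in human HepG2 liver cells was captured through cis-regulated reporter constructs. After 24 h treatment, reporter mRNA was measured by RT-PCR with capillary electrophoresis, and activity was fitted in both directions relative to DMSO.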

In assay [4] the target is Heat shock factor protein 1 (Homo sapiens) (UniProt Q00613). The assay can be described thus: ATG_HSE_CIS: Attagene CIS-FACTORIAL HepG2 Assay for human Heat Shock Transcription Factor 1 (HSE) (AID 2282953). To be noted: HepG2 HSE cis-reporter, Attagene RNA transcription; actives raise or lower the signal. The procedure, abridged:
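Endogenous transcription factor activity in transiently transfected HepG2, read as reporter mRNA by RT-PCR with fluorescent capillary electrophoresis after 24 h. Gain or loss of signal fitted versus DMSO baseline.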

The nature of assay [5]: ATG_MRE_CIS: Attagene CIS-FACTORIAL HepG2 Assay for human Metal Responsive Element (MRE) (AID 2282954). To be noted: HepG2 MRE cis-reporter transcription, Attagene multiplex; actives raise or lower the signal. Put shortly: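 RT-PCR/capillary electrophoresis readout of reporter mRNA, 24 h post-dosing, in HepG2 cells transfected with multiplexed cis-regulated reporter constructs. Gain or loss of signal fitted bidirectionally against DMSO baseline.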

Assay [6] is described as follows: ATG_PBREM_CIS: Attagene CIS-FACTORIAL HepG2 Assay for human Phenobarbital-responsive Enhancer Module (PBREM) (AID 2282955). To be noted: HepG2 PBREM cis-reporter, Attagene multiplexed transcription; actives raise or lower the signal. Put shortly: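 Fluorescence of labelled reporter cDNA fragments, resolved by capillary electrophoresis, gives mRNA induction in transfected HepG2 cells treated for 24 h; DMSO serves as negative control and baseline.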

Assay [7] is described as follows: ATG_PXRE_CIS: Attagene CIS-FACTORIAL HepG2 Assay for human Pregnane X Receptor Element (PXRE) (AID 2282957). To be noted: HepG2 Attagene CIS-FACTORIAL PXRE reporter, mRNA; actives raise or lower the signal. Put shortly: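 Endogenous transcription factor activity in HepG2 was gauged through induction of reporter mRNA driven by a cis-regulating promoter element, sampled 24 h post-treatment. Activity was fitted in both directions against DMSO negative control.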

Assay [8] can be described thus: ATG_PPRE_CIS: Attagene CIS-FACTORIAL HepG2 Assay for human Peroxisome Proliferator-activated Response Element (PPRE) (AID 2282958). Particulars: HepG2 PPRE cis-element reporter, Attagene transcription factor profiling; actives raise or lower the signal. Put shortly: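 Cells are first transfected transiently with the multiplexed reporter library, then dosed for 24 h. Total RNA is reverse-transcribed, amplified, fluorescently end-labeled and HpaI-cut before capillary electrophoresis; activity is fitted bidirectionally against DMSO controls.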

Assay [9] in a line: ATG_RORE_CIS: Attagene CIS-FACTORIAL HepG2 Assay for human RAR-related Orphan Receptor Element (RORE) (AID 2282959). Particulars: HepG2 Attagene cis-factorial RORE reporter, mRNA; actives raise or lower the signal. The procedure, abridged: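 Cells were HepG2 carrying transfected cis-regulated reporter constructs, dosed for 24 hours. Total RNA was reverse-transcribed and reporter cDNA amplified, fluorescently labeled and sized by capillary electrophoresis. Activity was fitted bidirectionally relative to DMSO.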

Assay [10] can be described thus: ATG_Sox_CIS: Attagene CIS-FACTORIAL HepG2 Assay for human SRY-box transcription factor (SOX) (AID 2282960). Particulars: HepG2 Attagene cis-factorial SOX reporter, mRNA; actives raise or lower the signal. Put shortly:
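Transient MRTU transfection of HepG2; 24 h compound incubation; TriZol RNA, oligo(dT) RT, PCR, 6-FAM primer extension, HpaI cut, CE. Bidirectional fit, DMSO = baseline.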

Assay [11] concerns the target Transcription factor Sp1 (Homo sapiens) (UniProt P08047). The assay can be described thus: ATG_Sp1_CIS: Attagene CIS-FACTORIAL HepG2 Assay for human Specificity Protein 1 (Sp1) (AID 2282961). To be noted: HepG2 Sp1 cis-reporter transcription, actives raise or lower the signal. Put shortly: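 Endogenous Sp1 activity was gauged in human liver HepG2 cells bearing transfected reporter units under a cis-regulating promoter. After 24 h dosing, reporter mRNA was quantified by RT-PCR with capillary electrophoresis, and activity fitted bidirectionally versus DMSO.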

A short description of assay [12]: ATG_SREBP_CIS: Attagene CIS-FACTORIAL HepG2 Assay for human Sterol Regulatory Element Binding (SREBP) (AID 2282962). Particulars: HepG2 Attagene cis-factorial SREBP reporter, mRNA; actives raise or lower the signal. The procedure, abridged:
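Endogenous SREBP activity read as cis-element-driven reporter transcript in transiently transfected HepG2, 24 h post-dosing; quantified via RT-PCR plus capillary electrophoresis of fluorescent fragments. Gain or loss of signal fitted relative to DMSO baseline.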

Assay [13] concerns the target Signal transducer and activator of transcription 3 (Homo sapiens) (UniProt P40763). The assay can be described thus: ATG_STAT3_CIS: Attagene CIS-FACTORIAL HepG2 Assay for human Signal Transducer and Activator of Transcription 3 (STAT3) (AID 2282963). Particulars: HepG2, Attagene cis-factorial STAT3 reporter transcription; actives raise or lower the signal. The procedure, abridged: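 Readout: fluorescent reporter mRNA fragments resolved by capillary electrophoresis. Setup: HepG2 transfected with MRTUs reporting endogenous transcription-factor activity, dosed 24 h. Gain or loss of signal fitted bidirectionally against DMSO control.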

Assay [14] can be described thus: ATG_TA_CIS: Attagene CIS-FACTORIAL HepG2 Assay for human TA Basal Promoter (AID 2282964). Particulars: HepG2 Attagene CIS-factorial TA basal promoter reporter; actives raise or lower the signal. The procedure, abridged: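 Background-control readout: TA basal promoter reporter mRNA, fitted in both directions relative to DMSO. Measured by RT-PCR and capillary electrophoresis 24 hours after treating HepG2 human liver cells transiently carrying multiplexed cis-regulated reporter constructs.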

A short description of assay [15]: ATG_TCF_b_cat_CIS: Attagene CIS-FACTORIAL HepG2 Assay for human T-Cell-Factor with beta-catenin (TCF/b-cat) (AID 2282965). Particulars: HepG2 TCF/beta-catenin cis-reporter transcription, actives raise or lower the signal. Put shortly: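 Cells of the HepG2 line carry transiently transfected reporter units whose promoters respond to endogenous factors. Twenty-four hours post-dosing, reporter mRNA induction is measured by fluorescent RT-PCR and capillary electrophoresis, with DMSO as baseline.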

The nature of assay [16]: ATG_TAL_CIS: Attagene CIS-FACTORIAL HepG2 Assay for human TAL Basal Promoter (AID 2282966).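 Further: background control endpoint measuring basal TAL promoter reporter mRNA not a specific factor.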 Particulars: HepG2 Attagene cis-factorial TAL promoter reporter; actives raise or lower the signal. Put shortly: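 Endogenous transcription-factor activity is sensed in HepG2 cells through transfected cis-promoter reporter constructs. After 24 h dosing, reporter transcripts are quantified by RT-PCR and capillary electrophoresis. Gain or loss of signal is fitted relative to DMSO.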

Assay [17] in a line: ATG_TGFb_CIS: Attagene CIS-FACTORIAL HepG2 Assay for human Transforming Growth Factor (TGF) (AID 2282967). To be noted: HepG2 Attagene CIS TGFb reporter, mRNA transcription; actives raise or lower the signal. Put shortly: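 Endogenous TGFB1-linked transcription factor activity read as reporter mRNA via RT-PCR and capillary electrophoresis, 24 h after dosing transiently transfected HepG2 cells. Gain or loss of signal fitted relative to DMSO.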

Assay [18] has as its target Paired box protein Pax-6 (Homo sapiens) (UniProt P26367). Nature of the assay: ATG_Pax6_CIS: Attagene CIS-FACTORIAL HepG2 Assay for human Paired Box 6 (PAX6) (AID 2282956). Particulars: HepG2 CIS-FACTORIAL PAX6 reporter transcription, RNA readout; actives raise or lower the signal. Put shortly:
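Read-out is reporter transcript level, measured by RT-PCR with fluorescent primer extension and capillary electrophoresis after 24 h dosing of transfected HepG2 cells. Activity in either direction fitted relative to DMSO control.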

Assay [19] is described as follows: ATG_VDRE_CIS: Attagene CIS-FACTORIAL HepG2 Assay for human Vitamin D Receptor Element (VDRE) (AID 2282968). To be noted: HepG2 VDRE cis-reporter transcription, actives raise or lower the signal. Put shortly: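 Transient MRTU transfection of HepG2, 24 h compound exposure. Readout: reporter transcripts via RT-PCR and capillary electrophoresis, fluorescence. Bidirectional fit vs DMSO.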

Active and inactive are the calls of the source. How the source made its calls: active means hit-call score of the fitted dose curve at least 0.9, where 1 is the maximum; inactive means score below 0.9.

Chain of Heat shock factor protein 1 (Homo sapiens) (Q00613 whole entry, looked up): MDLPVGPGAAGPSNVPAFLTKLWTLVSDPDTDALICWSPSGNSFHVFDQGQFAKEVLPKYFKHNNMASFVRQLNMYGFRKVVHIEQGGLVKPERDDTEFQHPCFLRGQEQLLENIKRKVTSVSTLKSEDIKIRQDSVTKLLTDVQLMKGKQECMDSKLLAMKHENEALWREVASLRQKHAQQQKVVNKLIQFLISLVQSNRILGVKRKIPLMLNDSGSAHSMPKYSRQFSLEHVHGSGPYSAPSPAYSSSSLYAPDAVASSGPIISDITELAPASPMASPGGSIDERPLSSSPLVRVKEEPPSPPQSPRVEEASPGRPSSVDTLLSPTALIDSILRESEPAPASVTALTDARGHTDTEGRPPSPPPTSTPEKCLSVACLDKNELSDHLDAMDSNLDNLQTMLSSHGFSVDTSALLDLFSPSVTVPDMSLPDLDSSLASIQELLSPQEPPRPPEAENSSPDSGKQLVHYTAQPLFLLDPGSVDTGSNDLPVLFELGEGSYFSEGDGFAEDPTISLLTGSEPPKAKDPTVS
Chain of Signal transducer and activator of transcription 3 (Homo sapiens) (P40763 whole entry, looked up, the tested form may be a part): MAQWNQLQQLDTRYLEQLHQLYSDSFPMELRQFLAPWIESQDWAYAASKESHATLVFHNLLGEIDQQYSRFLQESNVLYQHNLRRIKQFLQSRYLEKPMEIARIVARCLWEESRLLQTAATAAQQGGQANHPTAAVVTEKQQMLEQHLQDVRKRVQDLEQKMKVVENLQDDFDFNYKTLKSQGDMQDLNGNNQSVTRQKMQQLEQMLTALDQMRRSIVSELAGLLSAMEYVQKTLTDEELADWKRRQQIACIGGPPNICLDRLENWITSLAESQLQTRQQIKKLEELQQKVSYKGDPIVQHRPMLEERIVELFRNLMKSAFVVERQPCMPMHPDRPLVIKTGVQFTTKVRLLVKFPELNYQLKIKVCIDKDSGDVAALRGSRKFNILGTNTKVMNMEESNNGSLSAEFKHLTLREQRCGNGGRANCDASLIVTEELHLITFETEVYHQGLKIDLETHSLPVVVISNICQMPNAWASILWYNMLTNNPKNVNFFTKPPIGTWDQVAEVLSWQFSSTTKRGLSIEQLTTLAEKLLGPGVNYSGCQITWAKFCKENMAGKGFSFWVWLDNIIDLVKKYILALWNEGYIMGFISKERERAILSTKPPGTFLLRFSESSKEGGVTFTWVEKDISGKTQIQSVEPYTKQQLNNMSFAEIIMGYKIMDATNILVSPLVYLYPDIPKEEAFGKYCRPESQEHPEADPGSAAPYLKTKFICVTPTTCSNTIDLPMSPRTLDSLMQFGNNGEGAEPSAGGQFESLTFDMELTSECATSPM
Chain of Transcription factor Sp1 (Homo sapiens) (P08047 whole entry, looked up): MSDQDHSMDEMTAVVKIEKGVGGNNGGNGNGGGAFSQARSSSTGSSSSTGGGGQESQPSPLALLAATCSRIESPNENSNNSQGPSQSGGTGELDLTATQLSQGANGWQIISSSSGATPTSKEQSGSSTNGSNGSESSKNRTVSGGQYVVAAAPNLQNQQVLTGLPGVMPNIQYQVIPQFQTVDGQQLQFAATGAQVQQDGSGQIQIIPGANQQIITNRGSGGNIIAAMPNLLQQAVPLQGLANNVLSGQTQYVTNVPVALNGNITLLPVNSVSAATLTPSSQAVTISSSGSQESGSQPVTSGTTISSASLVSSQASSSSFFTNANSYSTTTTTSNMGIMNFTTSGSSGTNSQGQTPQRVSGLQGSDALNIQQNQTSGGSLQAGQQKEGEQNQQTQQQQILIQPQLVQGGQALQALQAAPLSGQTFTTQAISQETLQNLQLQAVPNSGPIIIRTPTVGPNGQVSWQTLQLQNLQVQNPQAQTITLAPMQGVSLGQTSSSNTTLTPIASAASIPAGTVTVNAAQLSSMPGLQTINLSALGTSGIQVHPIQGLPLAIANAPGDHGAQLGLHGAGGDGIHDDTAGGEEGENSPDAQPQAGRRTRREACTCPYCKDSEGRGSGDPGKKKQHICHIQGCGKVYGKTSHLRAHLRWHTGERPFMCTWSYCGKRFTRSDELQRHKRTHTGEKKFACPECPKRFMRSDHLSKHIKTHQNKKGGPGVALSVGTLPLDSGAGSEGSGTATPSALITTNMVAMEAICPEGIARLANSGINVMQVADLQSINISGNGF
Chain of Paired box protein Pax-6 (Homo sapiens) (P26367 whole entry, looked up): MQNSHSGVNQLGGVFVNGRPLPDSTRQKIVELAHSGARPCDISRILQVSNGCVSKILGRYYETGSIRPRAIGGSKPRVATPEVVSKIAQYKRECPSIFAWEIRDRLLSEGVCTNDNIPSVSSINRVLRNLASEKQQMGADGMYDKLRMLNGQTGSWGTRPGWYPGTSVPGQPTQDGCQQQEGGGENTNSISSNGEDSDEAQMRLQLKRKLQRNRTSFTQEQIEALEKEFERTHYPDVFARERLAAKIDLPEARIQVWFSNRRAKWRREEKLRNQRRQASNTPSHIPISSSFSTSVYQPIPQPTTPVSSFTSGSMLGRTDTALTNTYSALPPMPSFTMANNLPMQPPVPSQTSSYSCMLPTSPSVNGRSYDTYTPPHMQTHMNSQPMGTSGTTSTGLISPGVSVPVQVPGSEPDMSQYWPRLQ
Chain of Hepatocyte nuclear factor 6 (Homo sapiens) (Q9UBC0 whole entry, looked up): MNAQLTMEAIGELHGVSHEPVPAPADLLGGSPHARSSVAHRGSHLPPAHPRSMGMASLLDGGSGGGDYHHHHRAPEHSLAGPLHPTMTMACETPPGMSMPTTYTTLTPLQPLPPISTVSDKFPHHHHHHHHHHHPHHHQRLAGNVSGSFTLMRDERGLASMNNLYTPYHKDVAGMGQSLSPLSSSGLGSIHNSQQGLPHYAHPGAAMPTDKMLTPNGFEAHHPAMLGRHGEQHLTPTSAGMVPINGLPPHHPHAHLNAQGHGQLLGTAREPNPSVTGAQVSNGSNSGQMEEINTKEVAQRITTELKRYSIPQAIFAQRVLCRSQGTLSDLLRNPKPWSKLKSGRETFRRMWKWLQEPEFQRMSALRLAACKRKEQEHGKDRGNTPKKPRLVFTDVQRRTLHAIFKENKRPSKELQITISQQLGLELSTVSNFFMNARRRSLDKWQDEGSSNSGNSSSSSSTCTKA

One may read the AC50 as the midpoint of the concentration-response curve, whichever way the signal moves. For the compound `Oc1c(Br)cc(Br)cc1Br`, the compound was classed as inactive in assay [1], in [2], in assay [3], in assay [4], in [10] and in [12]. Besides, the outcome in assay [13], in [15] and in assay [16] was inactive. For the same compound, the AC50 in assay [5] was 78.7 µM (active); in [6], 20.9 µM (active); in assay [7] it was 5.82 µM (active); in assay [8], 51.2 µM (active); in assay [9], 40.6 µM (active); in [11] it was 25.9 µM (active). The AC50 is 65.7 µM (active) in [14] and 156 µM (active) in assay [17].

`CC(C)O.CC(C)O.OCCN(CCO)CCO.OCCN(CCO)CCO.[Ti]`: the result in assay [1], in [2], in [3], in assay [5], in [6] and in [10] was inactive. For the same compound, the outcome in assay [11], in [12], in [13], in assay [14], in assay [15] and in assay [16] was inactive. Besides, in assay [17], the outcome was inactive.

Consider `CCCCCCCCCCCCBr`, for which the compound was called inactive in assay [1], in assay [2], in assay [3], in assay [4], in [5] and in assay [6]. For the same compound, the outcome in assay [18], in [8], in [9], in [10], in [11] and in [12] was inactive. Further, the compound was classed as inactive in assay [13], in assay [14], in [15], in [16], in assay [17] and in assay [19].

Regarding `CCOC(=O)C(SP(=S)(OC)OC)c1ccccc1` (stereo not drawn), the call in assay [1], in [2], in assay [3], in assay [4], in assay [6] and in [9] was inactive. For the same compound, the compound was called inactive in [10], in [11], in assay [12], in assay [13], in [14] and in assay [15]. For the same compound, the compound was called inactive in assay [16], in assay [17] and in assay [19]. The AC50 was 37.3 µM (active) in [5] and 1.77 µM (active) in [7].

For the compound `CC(C)(C)c1ccc(CCOc2ncnc3ccccc23)cc1`, the result in [1], in [2], in assay [3], in assay [4], in assay [5] and in assay [6] was inactive. For the same compound, the compound was classed as inactive in [18], in assay [9], in [11], in assay [12], in assay [13] and in assay [14]. Also, the compound was called inactive in assay [15], in assay [16], in assay [17] and in [19]. Also, the AC50 in assay [7] is 34.7 µM (active).

For `CCCCCCCCCCCCCCC(Br)C(=O)O` (stereo not drawn), the AC50 in assay [1] is 164 µM (active); in assay [2], 150 µM (active); in assay [3], 187 µM (active); in assay [4], 154 µM (active); in assay [5] it was 161 µM (active); in [18], 142 µM (active). For the same compound, the AC50 in assay [8] was 42.2 µM (active); in [9], 111 µM (active); in assay [14], 110 µM (active); in assay [16], 129 µM (active); in assay [17] it was 162 µM (active); in [19] it was 162 µM (active). Besides, the compound was classed as inactive in assay [7], in [10], in assay [11], in [12] and in [13].

With `Nc1nc(=S)[nH][nH]1`, the compound was classed as inactive in assay [1], in assay [2], in [3], in [4], in assay [5] and in assay [18]. For the same compound, the call in assay [7], in assay [8], in assay [9], in [10], in [11] and in assay [13] was inactive. The compound was called inactive in assay [14], in [15], in assay [16], in [17] and in assay [19].

`N#Cc1ccncc1`: the result in assay [1], in assay [2], in assay [3], in assay [4], in [5] and in assay [18] was inactive. The compound was called inactive in assay [7], in [8], in assay [9], in assay [10], in assay [11] and in [13]. Also, the call in [14], in [15], in assay [16], in assay [17] and in assay [19] was inactive.
